Data taken from PubChem BioAssay (NCI).
The panel holds about 83,000 compounds, 20% with a hit somewhere; the sample as a whole holds those more often.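 Each cell line was grown in a 96-well plate and treated with one concentration of compound for 48 hours. Values below 10 were considered active.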 Unmarked numbers belong to inactive results. Activity calls are given as the source filed them.

How the values were obtained:
Assay in all cases: NCI-60 one-dose screen, 48 h (100 = growth as untreated, 0 = no growth, -100 = all killed)
Settings in all cases: 10 µM unless noted
NCI-H23 lung = system: NCI-H23 lung
NCI-H226 lung = system: NCI-H226 lung
NCI-H322M lung = system: NCI-H322M lung
HOP-62 NSCLC = system: HOP-62 NSCLC
NCI-H460 lung = system: NCI-H460 lung
HOP-92 NSCLC = system: HOP-92 NSCLC
NCI-H522 lung = system: NCI-H522 lung
A549/ATCC NSCLC = system: A549/ATCC NSCLC
786-0 renal = system: 786-0 renal
COLO 205 colon = system: COLO 205 colon
DU-145 prostate = system: DU-145 prostate
K-562 leukemia = system: K-562 leukemia
MALME-3M melanoma = system: MALME-3M melanoma
MDA-MB-231 breast = system: MDA-MB-231 breast
RXF 393 renal = system: RXF 393 renal
SF-268 CNS = system: SF-268 CNS
SF-295 CNS = system: SF-295 CNS
SF-539 CNS = system: SF-539 CNS
UACC-257 melanoma = system: UACC-257 melanoma
M14 melanoma = system: M14 melanoma

SMILES | growth (NCI-H23 lung) | growth (NCI-H226 lung) | growth (NCI-H322M lung) | growth (HOP-62 NSCLC) | growth (NCI-H460 lung) | growth (HOP-92 NSCLC) | growth (NCI-H522 lung) | growth (A549/ATCC NSCLC) | growth (786-0 renal) | growth (COLO 205 colon) | growth (DU-145 prostate) | growth (K-562 leukemia) | growth (MALME-3M melanoma) | growth (MDA-MB-231 breast) | growth (RXF 393 renal) | growth (SF-268 CNS) | growth (SF-295 CNS) | growth (SF-539 CNS) | growth (UACC-257 melanoma) | growth (M14 melanoma)
CCSc1ccc2c(c1)N(CCCN1CCN(C)CC1)c1ccccc1S2 | 74.2% | 90.5% | 73.1% | 69.8% | 9.17% (active) | 20.3% | 70.3% | 53.6% | 43.2% | -62.1% (active) | 56.3% | -20.9% (active) | -61.6% (active) | 16.5% | 18.6% | 55.8% | 35.4% | 63.2% | -69.8% (active) | -86.9% (active)
O=C(Nc1nc(-c2ccccc2Cl)cs1)c1cc(-c2ccccc2)nc2ccc(Cl)cc12 | 51.3% | 74.3% | 93.8% | 84.6% | 102% | 42.8% | 78.6% | 99.7% | 89.4% | 87.6% | 77.8% | 25.2% | 63.9% | 46.8% | 87.2% | 44.7% | 81.1% | -7.04% (active) | 84.6% | 4.1% (active)
[2H]C1([2H])NC([2H])([2H])C([2H])([2H])N(c2ccc(Nc3ncc4cc(C(=O)N(C)C)n(C5CCCC5)c4n3)nc2)C1([2H])[2H] | 69.9% | 71.2% | 78.7% | 60.3% | 62.7% | 76.1% | 82.7% | 51.5% | 61.1% | 38.3% | 99.7% | 64.6% | 58.4% | 64.9% | 82.4% | 77.4% | 72.7% | 86.5% | 61.1% | 75.2%
COc1cc2nc(-c3ccc(C(F)(F)F)cc3)cc(OCCN3CCC(O)CC3)c2cc1OC | 88.9% | 56.3% | 68.8% | 67.8% | 44.5% | 71.2% | 79.6% | 79.2% | 78.7% | 35.7% | 58.8% | 61.3% | 83.6% | 49.1% | 61.2% | 70% | 80.4% | 76.8% | 92.3% | 25.2%
O=C(Nc1ccc2cc3ccc(NC(=O)NC4CCCCC4)cc3nc2c1)NC1CCCCC1 | 87.5% | 97.7% | 104% | 89.2% | 103% | 99.8% | 103% | 101% | 60.1% | 100% | 97.3% | 16.8% | 106% | 101% | 15.7% | 68.1% | 45.6% | 50.1% | 99.8% | 90.5%
CC(=O)[C@@H]1CC[C@]2(C(=O)n3ccnc3)CC[C@]3(C)[C@H](CC[C@@H]4[C@@]5(C)Cc6c([nH]c7ccccc67)C(C)(C)[C@@H]5CC[C@]43C)[C@@H]12 | 87.8% | 76.3% | 95.3% | 95.7% | 80.9% | 93.9% | 82.9% | 68.2% | 94.4% | 101% | 98.5% | 67.7% | 102% | 90.7% | 106% | 90.8% | 82.8% | 97% | 97.1% | 96.1%
COc1cc2nc(-c3ccc(C(F)(F)F)cc3)cc(OCCCN3CCC(O)CC3)c2cc1OC | 57.9% | -9.29% (active) | 61.1% | 45.3% | 16.5% | 19.9% | 10.5% | 27.7% | 42.7% | 26.5% | 28.3% | 6.21% (active) | 43.9% | 11.2% | 42.1% | 49.9% | -43.5% (active) | 45.5% | -8.17% (active) | -55.9% (active)
